Laboratory results from PubChem BioAssay (EPA / NIEHS).
Active and inactive are the calls of the source. Rule for the calls: active = hit-call score of the fitted dose curve at least 0.9, where 1 is the maximum; inactive = score below 0.9.

Read-out: Peroxisomal acyl-coenzyme A oxidase 1 (ACOX1) gene, ACOX1 (gene 51)
Test: LTEA_HepaRG_ACOX1: Life Technologies and Expression Analysis (LTEA) Assay for Peroxisomal acyl-coenzyme A oxidase 1 (ACOX1) gene using HepaRG (AID 2283467)
Details: mRNA level, 48 h; actives raise or lower the signal
Method: LTEA_HepaRG is a cell based, multiplexed-readout assay that uses HepaRG, a human liver cell line, with measurements taken at 48 hours after chemical dosing on a 96-well plate.LTEA_HepaRG_ACOX1 is one of 102 assay component(s) measured in the LTEA HepaRG cell culture assay. It is a marker of Steatosis.Data from the assay component LTEA_HepaRG_ACOX1 was analyzed into 1 endpoint. This assay endpoint, LTEA_HepaRG_ACOX1, was analyzed with bidirectional fitting relative to DMSO as the negative control and baseline of activity. Using a type of inducible reporter, measures of mRNA induction for gain or loss-of-signal activity can be used to understand regulation of transcription factor activity. To generalize the intended target to other relatable targets, this assay endpoint is annotated to the oxidase intended target family, where the subfamily is steatosis.
A total of 1060 chemcials from the ToxCast library were tested in eight-point concentration-response experiments. Cell culture and cytotoxicity assays were conducted at Thermo Fisher Scientific's Custom Services facility (Madison, WI). A single lot of human HepaRG cells (Thermo Fisher Scientific, Frederick, MD) was used for the cell culture experiments. 96-well format collagen type I coated plates of human HepaRG cells were prepared using established methods. Briefly, cryopreserved HepaRG cells were thawed, plated at a density of approximately 100,000 cells/well in HepaRG Thaw, Plate, and General Purpose media (HPRG770, Thermo Fisher Scientific), and incubated for 48 hours. 0.5% DMSO was selected as vehicle control to balance the requisite need of DMSO in HepaRG cultures to maintain differentiation (for example, baseline metabolism, proportions of hepatocytes vs. cholangiocytes), while enabling further hepatic receptor pathway activation (for example, PXR and CAR) in response to chemical exposure. 48 hours after plating, the culture medium was replaced with HepaRG Serum-Free Incudtion Media. Cells were exposed to each test chemical in duplicate and maintained in CO2 incubators for another 48 hours. Chemical plates were thawed to room temperature and 200x concentrations of treatment groups were prepared. 8-point conentration-reponse curves were made with the highest exposure at 100 uM, followed by half-log dilutions, all in 0.5% DMSO. Each test plate contained variouse controls, induction positive controls (1mM phenobarbital), cytotoxicity positive controls ([…] aflatoxin B1), vehicle controls (0.5% DMSO), and total lysis controls (0.5% DMSO). Cell morphology images were taken using an Essen IncuCyte FLR automated microscope, with six 96-well plates imaged in about 24 minutes. Images were captured and exported and JPEG files. Spent culture media was transfered to black-well plates for the LDH assay, and remaining media was sorted at -80 C for later use. Cells were treated with RLT buffer and frozen until shipped for gene expression analysis. Total RNA was isolated from the cell suspension in 75 uL of Buffer RLT (Qiagen, Germantown, MD 20874) by Quintiles/Expression Analysis (Durham, NC) using a custom isolation procedure. Total RNA from each plate well was transferred to a preamplification plate. Fluidigm's 96.96 Dynamic ArrayTM (Fluidigm, Amsterdam, the Netherlands) technology was used for gene expression analyses by quantitative reverse transcription polymerase chain reaction (qRT-PCR, performed by Quintiles/Expression Analysis, Durham, NC)89. Standard TaqManTM Assays (Applied Biosystems/ThermoFisher Scientific, Foster City, CA) were used to assess the expression of 93 genes selected based on their selectivity and sensitivity to important hepatic receptors known to be modulated by environmental chemicals; importance in human hepatocyte functionality; and hepatotoxicity. […]

outcome, inactive:
CC1=CC(=O)/C(=C(/C)O)C(=O)O1
O=C1c2ccccc2C(=O)N1CCc1noc(-c2ccc(CN3CCCCCC3)s2)n1
CCCCOC(=O)CC(CC(=O)OCCCC)(OC(C)=O)C(=O)OCCCC
CCCCCCCC[Si](OCC)(OCC)OCC
Cc1cccc2ccccc12
O=c1ccc2ccccc2o1
CCCCCCCCCCCCO
Cc1ncc(CO)c(CO)c1O
CCCCCc1ccc(N)cc1
CCCC(=O)OCCC(C)C
Oc1ccccc1
C[C@]12CC[C@@H]3c4ccc(O)cc4CC[C@H]3[C@@H]1CC[C@H]2O
CCCCCCCCN(C)CCCCCCCC
CC(C)(O)c1ccc(CNC(=O)c2cccnc2Oc2ccc3nonc3c2)cc1
O=C(OCCCCCCOC(=O)c1ccccc1)c1ccccc1
O=C1O[C@H]([C@@H](O)CO)C(O)=C1O
CCCCCCCCCCCO
O=C1CCC(C2CCCCC2)CC1
CC(O)CC(C)(C)O (stereo not given)
NCc1cccc(C2CCN(C(=O)c3ccc(C#Cc4ccccc4F)o3)CC2)c1
CCCCCCCCOC(=O)c1cc(O)c(O)c(O)c1
CO[C@H]1/C=C/O[C@@]2(C)Oc3c(C)c(O)c4c(O)c(c(/C=N/N5CCN(C)CC5)c(O)c4c3C2=O)NC(=O)/C(C)=C\C=C\[C@H](C)[C@H](O)[C@@H](C)[C@@H](O)[C@@H](C)[C@H](OC(C)=O)[C@@H]1C

AC50, active:
Cc1c2ccccc2c(C)c2c1ccc1ccccc12 27.7 µM
CN1C(=O)N(c2ccccc2Br)Cc2cnc(Nc3ccc4c(c3)OCC(CO)O4)nc21 (stereo not given) 77.9 µM
CN(C)c1ccc(C(=C2C=CC(=[N+](C)C)C=C2)c2ccc(N(C)C)cc2)cc1 12.9 µM
c1ccc(C[n+]2cccc3ccccc32)cc1 22.8 µM
CC(C)(C)c1csc(-c2cc3cc(OCc4ccccc4CC(=O)O)ccc3o2)n1 72.1 µM
O=C(O)Cc1cc(I)c(Oc2ccc(O)c(I)c2)c(I)c1 86 µM
NC(=O)c1nc(-c2cccc(-c3cc(F)ccc3OCC(F)(F)C(F)(F)F)c2)n[nH]1 81.4 µM
COc1cc(C(=O)NC2CCN(C)CC2)ccc1Nc1ncc2c(n1)N(C1CCCC1)CC(F)(F)C(=O)N2C 12.2 µM
CC(=O)N1CCN(c2ccc(OC[C@H]3CO[C@](Cn4ccnc4)(c4ccc(Cl)cc4Cl)O3)cc2)CC1 18.1 µM
Cc1occc1C(=O)Nc1ccc(C(=O)N2CCC(F)(F)/C(=C\C(=O)N3CCC(N4CCCCC4)CC3)c3ccccc32)cc1 31.2 µM
CC1(C)NC(=O)N(c2ccc([N+](=O)[O-])c(C(F)(F)F)c2)C1=O 63.7 µM
OC12N=C(c3ccccc3)SC1Cc1cc(Cl)ccc12 (stereo not given) 21.1 µM
CC[C@H](NC(=O)c1cc(F)ccc1NS(=O)(=O)c1cccc2cccnc12)c1ccccc1 71.3 µM
CC/C(=C(/CC)c1ccc(O)cc1)c1ccc(O)cc1 93.1 µM
Clc1ccccc1C(c1ccccc1)(c1ccccc1)n1ccnc1 60 µM
Cc1cc2c(cc1C(F)(F)F)N(C(=O)Nc1ccc(Oc3cccnc3C)nc1)CC2 46 µM
CN(C[C@@H](CC[N+]12CCC(C3CCCCC3)(CC1)CC2)c1ccc(Cl)c(Cl)c1)C(=O)c1cc(C(F)(F)F)cc(C(F)(F)F)c1 63.5 µM
CN(C)C(=O)C1(N2CCCCC2)CCN(CC[C@@]2(c3ccc(Cl)c(Cl)c3)CN(C(=O)c3ccccc3)CCO2)CC1 88.1 µM
